Source: article PMC13494018

B1: design_607_777643b9-bd23-49d1-80ae-2b1434974efa_1961_dldesign_0_cycle1_af2pred (protein)
chain: SEEEAKKKAEKAAEEAKKLAKEGAKFPEKAEELTEKAKEIAKELAKAGFPKLGSEAAAAAHEAQAEANLKKR
B2: design_607_777643b9-bd23-49d1-80ae-2b1434974efa_1699_dldesign_0_cycle1_af2pred (protein)
chain: SEKVEEVAKKEAEKIKEVAKKYGIEEEGKKAVERLKKKAEEAKKWKKPEIGAESVKTYGEGALKSVEILGKKKAA
B3: design_607_777643b9-bd23-49d1-80ae-2b1434974efa_1902_dldesign_0_cycle1_af2pred (protein)
chain: DVEKVAKEAIEKLEEYGKRVPELAPEAKKAIERVKRRKEEGEKNPKFAPASIEAIKDTAENLKKKAEKLEKA
B4: design_607_777643b9-bd23-49d1-80ae-2b1434974efa_1990_dldesign_0_cycle1_af2pred (protein)
chain: MKEIIKLESESLRKLVRVAREVAEADPSLKPLAEEAILAAADNPEEGAKKVEELAKASLKVEGGEEYAKKLKEVAEKLKEVEEIYK
B5: design_607_777643b9-bd23-49d1-80ae-2b1434974efa_1839_dldesign_0_cycle1_af2pred (protein)
chain: GMEAGKKALAEADKAGAAAIAAAKAGDVKAASAAAGEAYFYLAEAYVEFGPEADEEIKAKRQALLDALKKATAEAAA
B6: design_607_777643b9-bd23-49d1-80ae-2b1434974efa_2023_dldesign_0_cycle1_af2pred (protein)
chain: SAEAAAVKAEVDALTAAAVAATPEEAAKLGSQAAALAYEAAAEYASLSAREKDPEKAAEYKALADALREAARAARDRVAAAIAAKLA
B7: design_607_777643b9-bd23-49d1-80ae-2b1434974efa_1637_dldesign_0_cycle1_af2pred (protein)
chain: MEKDEALVERAFEAGGELFEKYPEGSKIASAMIRAATIARKDPEAGLEYLRERGLELGEEVAEEATERFRKILEEL
B8: design_607_777643b9-bd23-49d1-80ae-2b1434974efa_1959_dldesign_0_cycle1_af2pred (protein)
chain: MEKAEEYLEEAKKALEKAEEYIAKAAADPANRAAYAAKAAQYAQEARILADGLELVDPSMKPEAEELRERARELIKKLAAVL
B9: design_607_777643b9-bd23-49d1-80ae-2b1434974efa_1467_dldesign_0_cycle1_af2pred (protein)
chain: AEERAKKVIKEAEELRKEAIALAEKYKENPEVRKLAVEAAHYALLAISAAKAGVKFLPYAEEYLKKAKELYEKGKALAEALEKEKEEK
B10: design_607_777643b9-bd23-49d1-80ae-2b1434974efa_1383_dldesign_0_cycle1_af2pred (protein)
chain: DGEEFLKKLKERGELIKKKYPVAAEEITKITDEAVKVAQKGIEDPEKFEEYKKEATDLLHKAREIGAEKEVEAKL
B11: design_607_777643b9-bd23-49d1-80ae-2b1434974efa_1562_dldesign_0_cycle1_af2pred (protein)
chain: GKELLEKIKKLSEEAVFATADDPEKGKEKLEEAKKLVKEAEKLPEAPKAKEALEKAEKVSKSIIEDIEKAK
B12: design_607_777643b9-bd23-49d1-80ae-2b1434974efa_1448_dldesign_0_cycle1_af2pred (protein)
chain: AAAEEARKAAITAAADTLAEADGDVYLAANELAKKVGPEAGKAILEKAKAARKEALAAIKEDPAAGAALAKRKGEEILKEAKELIEKA
B13: design_607_777643b9-bd23-49d1-80ae-2b1434974efa_1995_dldesign_0_cycle1_af2pred (protein)
chain: EKEKELKEEVKEAGKRAEERVSRRAAKATNQQQKEATKALADNAIASIRKLAEEKGKETGKEEEFKKLAEEAEKKISAIVEAV
B14: design_607_777643b9-bd23-49d1-80ae-2b1434974efa_2143_dldesign_0_cycle1_af2pred (protein)
chain: GMEEEEKRREELKKKAEELIKKAHEAYENSAEASVTNKEAAEIYREAAKLYKKAAEAYRSGEKVEEGEKYEEEAKAKEKEAKALLEK
B15: design_607_777643b9-bd23-49d1-80ae-2b1434974efa_1601_dldesign_0_cycle1_af2pred (protein)
chain: ASEEVKKQAEASSAAYREAKKVAKYVKANAADPKAAEIAKKANALIEEAMTGDAETAEKKTKEIAKLAKE
B16: design_607_777643b9-bd23-49d1-80ae-2b1434974efa_2203_dldesign_0_cycle1_af2pred (protein)
chain: SAVEKEKEELKKEVEEAKKEAEKVIAGGTLEEGAKVADKAYQLAAEAASLGPEAEDIEKEAREVARRLREYGKERRA
B17: design_607_777643b9-bd23-49d1-80ae-2b1434974efa_1871_dldesign_0_cycle1_af2pred (protein)
chain: DMKEEAKKVAKEAKEVAKKVYELDPAKGSELSAKIHEAEALVKHPKFAEEGLKELKETLKKAKELLKKLE
B18: design_607_777643b9-bd23-49d1-80ae-2b1434974efa_1377_dldesign_0_cycle1_af2pred (protein)
chain: AEVAALVKKASEAMGEARFNANAAEKIPEEAEEYAKKAEEAIKAFRDALAQIRALAAEASPETLAAADRAEARLKELEKKVKEALKK
B19: design_607_777643b9-bd23-49d1-80ae-2b1434974efa_1681_dldesign_0_cycle1_af2pred (protein)
chain: HMTPEQIAAAKATAAAAAALAANAATTTQAQITAVMDAAAAAMPEFADTFATLRATMLANYADKAGVAKGLAAVARMLAASAKAAE

molecular target: VTCN1, Q7Z7D3
Sequence (Q7Z7D3 whole entry): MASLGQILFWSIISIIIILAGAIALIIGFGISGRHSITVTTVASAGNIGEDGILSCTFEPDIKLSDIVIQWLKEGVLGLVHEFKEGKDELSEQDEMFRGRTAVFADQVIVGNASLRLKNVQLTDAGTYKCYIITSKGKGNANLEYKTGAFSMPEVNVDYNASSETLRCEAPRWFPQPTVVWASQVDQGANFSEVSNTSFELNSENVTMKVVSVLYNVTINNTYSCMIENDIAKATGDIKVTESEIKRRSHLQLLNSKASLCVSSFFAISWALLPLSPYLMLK

Binding in a display sort, inactive:
B1 not found
B2 not found
B3 not found
B4 not found
B5 not found
B6 not found
B7 not found
B8 not found
B9 not found
B10 not found
B11 not found
B12 not found
B13 not found
B14 not found
B15 not found
B16 not found
B17 not found
B18 not found
B19 not found
